Screens from PubChem BioAssay.
Compounds with a hit are over-represented: about 3.8% of the library has one in this group of screens.
PrPC TRFRET: cell surface PrPC inhibition, primary TR-FRET screen | TR-FRET read-out | inhibition, % at 13.8 µM | 370,000 tested, 0.43% active; in the data active = inhibition above about 24%; note: 0% = median of the test wells and 100% = reference compound wells
FBA Mtb inh: Mtb fructose-bisphosphate aldolase inhibition; P9WQA3; purified M. tuberculosis FBA, fluorescence read-out; inhibition, % at 1 µM; 360,000 tested, 2.3% active; AID 588726; in the data active = inhibition above about 27%;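 note: 0% = vehicle and 100% = reference inhibitor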
Target sequence (P9WQA3 whole entry, looked up): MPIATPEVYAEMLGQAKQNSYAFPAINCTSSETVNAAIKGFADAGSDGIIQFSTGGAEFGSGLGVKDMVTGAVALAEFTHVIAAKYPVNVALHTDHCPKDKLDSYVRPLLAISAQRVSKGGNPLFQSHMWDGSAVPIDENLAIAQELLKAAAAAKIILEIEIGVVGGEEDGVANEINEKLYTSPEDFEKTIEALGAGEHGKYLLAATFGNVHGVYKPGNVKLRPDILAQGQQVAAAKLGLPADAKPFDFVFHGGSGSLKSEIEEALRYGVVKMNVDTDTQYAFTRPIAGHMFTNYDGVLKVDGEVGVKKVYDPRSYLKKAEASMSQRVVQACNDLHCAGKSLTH
PrP 5UTR inh: suppresses PrP 5' UTR mRNA reporter expression | cell-based PrP 5' UTR mRNA reporter, plate reader | inhibition, % (no concentration beside the values) | 340,000 tested, 0.35% active | AID 488862; in the data active = inhibition above about 52%; note: 0 = median of the neutral control wells
Yp Topo-I inh: blocks Yersinia pestis topoisomerase I activity; AID 504884; activity, % at 10 µM; 360,000 tested, 0.064% active; Y. pestis Topo-I cleavage product accumulation, plate reader; in the data active = activity above about 50%, passing the limit was not always enough
Mtb hypoxia inh: reduces hypoxia-regulated biosensor signal in M. tuberculosis | M. tuberculosis hypoxia-regulated fluorescent reporter, fluorescence | fluorescence inhibition, % (test concentration not listed) | 300,000 tested, 0.1% active; in the data active = fluorescence inhibition mostly above about 23%, no sharp cut-off; inactive = mostly below about 17%
GDH-TPI inh: inhibits GDH-TPI coupling enzymes, artifact for Mtb FBA screen; inhibition, % at 4.8 µM; AID 588335; GDH-TPI coupled enzyme counterscreen, NADH absorbance; 360,000 tested, 1.2% active; in the data active = inhibition above about 30%;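 note: 0% = DMSO wells and 100% = wells lacking the enzyme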
* = called active by the depositor; / = no result given; + = active, no number.

SMILES | PrPC TRFRET | FBA Mtb inh | PrP 5UTR inh | Yp Topo-I inh | Mtb hypoxia inh | GDH-TPI inh
CCC(=O)Nc1nc(C)c(-c2csc(Nc3ccccn3)n2)s1 | -5 | 5 | -77 | -5 | 5 | 40*
CC(C)C(=O)Nc1ccccc1C(=O)N/N=C/c1ccc([N+](=O)[O-])cc1 | -8 | 0 | -26 | -8 | / | 35*
COc1ccc(COc2cc(-c3cccc(OC)c3)nc3ccc(NC(=O)c4ccc(N(C)C)cc4)cc23)cc1 | / | 8 | -19 | 1 | / | 38*
CCC(C)C1CNC(=O)C(=O)N1CCCc1cc(OC)c(OC)c(OC)c1 (stereo unspecified) | / | / | / | / | 11 | /
COc1cccc(C(=O)N/N=C/C(Br)=C/c2ccccc2)c1 | 5 | 2 | -11 | -5 | / | 40*
O=c1cc(-c2ccc(O)cc2)oc2c(-c3c(O)cc(O)c4c(=O)cc(-c5ccc(O)cc5)oc34)c(O)cc(O)c12 | -7 | 1 | 2 | -26 | / | 35*
COc1ccc(/C=N/NC(=O)c2cc3cc(OC)c(OC)cc3[nH]2)cc1 | 1 | 4 | 1 | -10 | / | 42*
O=C(C=Cc1ccccc1)c1c[nH]c2ccccc2c1=O | 1 | -2 | -44 | 5 | 19 | 38*
CC(=O)N=c1sc2ccccc2n1C | 2 | -1 | -2 | 0 | 17 | 4
O=C(O)c1cccc(Cn2c(Cl)c(/C=N/NC(=O)c3ccccc3)sc2=O)c1 | -14 | -7 | -9 | -8 | / | 56*
Cc1c(NC(=O)C(=Cc2cccs2)NC(=O)c2ccccc2)c(=O)n(-c2ccccc2)n1C | / | / | / | / | 4 | /
Cn1cc(-c2cccc3nncn23)cn1 | -5 | 6 | / | -3 | / | 15
COCCNC(=S)Nc1ccc2nc(N3CCCC3)cc(C)c2c1 | -2 | 5 | -32 | 0 | 9 | 17
Cn1c(/C(C#N)=C/Nc2ccccn2)nc2ccccc21 | 2 | 4 | -10 | 12 | / | 31*
CC[C@]12C(=O)N(C)CC(C3C(=O)N(Cc4ccccc4)C(=O)C31)N2C(=O)c1ccccc1 (stereo partly specified) | / | / | / | / | 3 | /
Cc1cc(C=NNC(=O)c2ccc(CN3CCOCC3)cc2)c(C)n1-c1ccccc1 | / | / | / | / | 3 | /
CCCCCCn1c(=O)n2n(c1=O)C[C@]1(OC(=O)NCc3ccccc3)CN(S(=O)(=O)c3ccc(C)cc3)C[C@]1(O)C2 | -1 | -2 | / | 9 | / | 9
Nc1c(S(=O)(=O)c2cccc(Cl)c2)c2nc3ccccc3nc2n1CCN1CCOCC1 | -8 | 8 | 3 | -3 | -4 | 13
COc1cc(/C=N/N=C(/N)c2nonc2N)cc(Br)c1OCc1ccccc1C | 6 | 1 | -4 | -1 | / | 34*
C#CCn1c(=NC(=O)c2ccc(S(=O)(=O)N3CCc4ccccc4C3)cc2)sc2cc(S(N)(=O)=O)ccc21 | / | 10 | -10 | 30 | 1 | 48*
Cc1ccc(-c2c(C#N)c(N)nc3c2CCCCC3)o1 | -3 | 12 | -26 | 11 | 8 | 24
COc1cc2c(cc1OC)-c1cc(N3CCCCCC3)nc(=O)n1CC2 | 4 | 14 | -11 | 19 | 2 | 46*
Cc1ccc(-c2nc(C(=O)NCCCN(C)C)cc3c2[nH]c2ccccc23)cc1 | -5 | 28* | / | -13 | 10 | 9
CCOC(=O)c1c(N)n(CCN2CCCCC2)c2nc3ccccc3nc12 | -7 | 164* | -21 | -6 | 1 | 17
O=C(/C=C/c1cccc([N+](=O)[O-])c1)c1ccc([N+](=O)[O-])o1 | -11 | 4 | 16 | -6 | / | 41*
SMILES | PrPC TRFRET | FBA Mtb inh | PrP 5UTR inh | Yp Topo-I inh | Mtb hypoxia inh | GDH-TPI inh
CCOc1cccc(C(=O)Nc2nnc(-c3ccco3)s2)c1 | 0 | 12 | -12 | -12 | / | 37*
O=C(O)COc1ccc(C=NNC(=O)c2ccccc2Br)cc1 | / | / | / | / | 8 | /
O=C(NN=Cc1cccc(O)c1)c1cc(C2CC2)nc2ccccc12 | / | / | / | / | -20 | /
CSc1ccc(Cl)c(C(=O)Nc2ccc(Cl)cn2)c1 | 10 | -2 | -12 | -1 | 18 | 3
CCCc1cc(=O)oc2c(C)c(OC(C)C(=O)NCCN3CCOCC3)ccc12 (stereo unspecified) | 1 | 17 | -1 | -6 | 2 | 4
S=C(NCc1ccco1)Nc1ccc(Br)cn1 | 8 | -1 | -13 | 9 | 15 | -1
O=C1NCC2=C1C(c1ccccc1)Nc1ccccc1N2 (stereo unspecified) | -16 | 6 | -6 | -3 | -6 | 32*
COC(=O)CSc1nc2nc(-c3cccs3)cc(C(F)(F)F)c2c(=O)[nH]1 | 1 | 7 | -3 | 4 | -1 | -4
Cc1ccc(CN2CCSc3ccc(C(=O)NCCCN4CCOCC4)cc32)cc1 | 5 | 162* | -6 | 8 | 16 | 9
O=C(NN=Cc1ccc([N+](=O)[O-])o1)c1cn(-c2ccccc2)nc1-c1ccc(Cl)cc1 | / | / | / | / | -11 | /
Cc1nc(SCc2ccccc2F)c2oc3ccccc3c2n1 | 3 | -2 | -15 | 22 | 40* | -2
CC(C)OC(=O)/C(=C/c1ccc2c(c1)c1ccccc1n2C)NC(=O)c1ccccc1 | -5 | 0 | -29 | -3 | -25 | 34*
Cc1cc(=O)n2c3c(c4c(cc13)c(CN(C)C)cc(=O)n4C)OC2 | 40* | 6 | -9 | -5 | / | 17
CC1CCN(C2(O)C(=O)Nc3ccc(Br)cc32)CC1 (stereo unspecified) | -2 | 3 | -6 | 4 | 8 | 4
S=c1[nH]nc(-c2ccccn2)n1N=Cc1c(Cl)cccc1Cl | / | / | / | / | 9 | /
COC(=O)C1=C(c2ccc(F)cc2F)CC2CCC1N2C(=O)NCCO (stereo unspecified) | / | / | / | / | 3 | /
COc1cc(C(=O)NN=Cc2ccc(N(CCCl)CCCl)cc2)cc(OC)c1OC | 5 | 9 | -12 | 10 | -1 | 61*
COC(=O)C1=C(C)N(Cc2ccccc2C(F)(F)F)C(=NCc2cccc(C(F)(F)F)c2)NC1CCc1ccccc1 (stereo unspecified) | 0 | / | / | / | / | /
COc1cccc(CN2C[C@]34C=CC(CC3S2(=O)=O)O4)c1 (stereo partly specified) | / | / | / | / | 19 | /
Cc1noc(/C=C/N(C)C)c1S(=O)(=O)N1CCCC(C(=O)NCc2ccc(Cl)cc2)C1 (stereo unspecified) | -8 | -3 | -28 | 27 | 3 | 56*
Cc1nn(-c2ccccc2)c2sc(-c3n[nH]c(=S)o3)cc12 | -5 | + | -4 | 5 | 1 | 42*
NCCNC(=O)c1c(O)c2cccc3c2n(c1=O)CCC3 | 15 | 1 | -14 | -2 | 13 | -2
S=C(Nc1ccccc1)Nc1cccc(Br)c1 | 3 | -3 | -25 | -3 | 1 | -8
OCCCc1nc2n(n1)C(c1ccccc1Cl)C=C(c1cccs1)N2 (stereo unspecified) | / | 55* | / | -12 | 6 | 13
CCc1ccccc1NC(=O)CC1SC(=Nc2nccs2)N(CC)C1=O (stereo unspecified) | / | / | / | / | 2 | /
Cc1ccc(-n2c(N)c(S(=O)(=O)c3ccccc3)c3nc4ccccc4nc32)cc1 | 7 | 33* | -19 | 13 | -7 | 7
Cc1ccc(-c2cc(-c3ccc(C)o3)nc(N)c2C#N)cc1 | -12 | 19 | 7 | -7 | 1 | 12
COC(=O)C1=C(c2cc3ccccc3o2)CC2CCC1N2C(=O)NCc1ccccc1 (stereo unspecified) | / | / | / | / | 11 | /
CCCc1cc(=O)oc2cc(OCc3ccc(C(=O)O)cc3)ccc12 | 0 | 48* | -8 | 7 | 18 | 13
